# Laboratory results from PubChem BioAssay (EPA / NIEHS).
# Results filed as inconclusive are left out. Calls of active or inactive are those of the source. The calls were made as follows: active = hit-call score of the fitted dose curve at least 0.9, where 1 is the maximum; inconclusive = response in the unintended direction; inactive = score below 0.9.
# Columns and labels:
# [1] = biological target: rabbit Imidazoline 2 Central (I2C), CKB (gene 100009085) (UniProt P00567); assay: NVS_ENZ_rabI2C: NovaScreen (NVS) Enzymatic Assay for rabbit Imidazoline 2 Central (I2C) (AID 2283228)
# Summary of the method: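 Rabbit brain membranes, cell-free; readout by filter-based scintillation counting 1.5 hours after dosing, loss of signal vs DMSO. Initial duplicate test at 25 uM, then concentration-response with 50 uM top concentration.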
# [2] = biological target: human Vascular Endothelial Growth Factor Receptor 3 (VEGFR3), FLT4 (gene 2324) (UniProt P35916); assay: NVS_ENZ_hVEGFR3: NovaScreen (NVS) Enzymatic Assay for human Vascular Endothelial Growth Factor Receptor 3 (VEGFR3) (AID 2283229)
# Procedure: NVS_ENZ_hVEGFR3 is a biochemical, single-readout assay that uses extracted gene-proteins in a cell-free assay. Measurements were taken 1 hour after chemical dosing in a 96-well plate.NVS_ENZ_hVEGFR3 is one of one assay component(s) measured or calculated from the NVS_ENZ_hVEGFR3 assay. It is designed to make measurements of enzyme activity, a form of enzyme reporter, as detected with fluorescence intensity signals by Fluorescence and electrophoretic mobility shift technology.Data from the assay component NVS_ENZ_hVEGFR3 was analyzed into 1 assay endpoint. This assay endpoint, NVS_ENZ_hVEGFR3, was analyzed in the positive analysis fitting direction relative to DMSO as the negative control and baseline of activity. Using a type of enzyme reporter, loss-of-signal activity can be used to understand changes in the enzymatic activity as they relate to the gene FLT4. Furthermore, this assay endpoint can be referred to as a primary readout, because this assay has produced multiple assay endpoints where this one serves a enzymatic activity function. To generalize the intended target to other relatable targets, this assay endpoint is annotated to the kinase intended target family, where the subfamily is receptor tyrosine kinase.
# Binding assays used specific radioligands (tritiated, iodinated) with non-radioactive competitive displacement ligands in agonist or antagonist protocols (as indicated) and various reference compounds and inhibitors to titrate specific binding to receptors and transporters. Most enzyme assays (CYPs, kinases, phosphatases, proteases, HDACs) used recombinant protein and specific substrates (fluorescence mostly, some colorimetric and radioactive) and inhibitors, followed by a biochemical separation of substrate and product. All assays for the biochemical HTS were initially run in duplicate at a single concentration (10 uM for CYP450 assays and 25 uM for all others). […]
# [3] = biological target: human Vascular Endothelial Growth Factor Receptor 2 (VEGFR2), KDR (gene 3791) (UniProt P35968); assay: NVS_ENZ_hVEGFR2: NovaScreen (NVS) Enzymatic Assay for human Vascular Endothelial Growth Factor Receptor 2 (VEGFR2) (AID 2283230)
# Summary of the method: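 Cell-free recombinant VEGFR2 kinase, fluorescent substrate with electrophoretic mobility-shift separation; read 1 h after dosing. Screened at 25 uM in duplicate, hits to concentration-response up to 50 uM; loss-of-signal versus DMSO.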
# [4] = biological target: human Sirtuin 2 (SIRT2), SIRT2 (gene 22933) (UniProt Q8IXJ6); assay: NVS_ENZ_hSIRT2: NovaScreen (NVS) Enzymatic Assay for human Sirtuin 2 (SIRT2) (AID 2283217)
# Summary of the method: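 Cell-free recombinant human SIRT2, fluorescent substrate with product separated by electrophoretic mobility shift, 1 hr. Screened in duplicate at 25 uM; hits rerun singly in concentration-response up to 50 uM, relative to DMSO.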
# [5] = biological target: human Tyrosine Protein Kinase Receptor Tie-2 (Tie2), TEK (gene 7010) (UniProt Q02763); assay: NVS_ENZ_hTie2: NovaScreen (NVS) Enzymatic Assay for human Tyrosine Protein Kinase Receptor Tie-2 (Tie2) (AID 2283225)
# Summary of the method: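 Recombinant human Tie2 kinase activity was read cell-free by fluorescence with electrophoretic mobility shift, 1 hour after dosing. The screen used 25 uM in duplicate, then concentration-response up to 50 uM. Signal loss was scored against DMSO.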
# [6] = biological target: human Vascular Endothelial Growth Factor Receptor 1 (VEGFR1), FLT1 (gene 2321) (UniProt P17948); assay: NVS_ENZ_hVEGFR1: NovaScreen (NVS) Enzymatic Assay for human Vascular Endothelial Growth Factor Receptor 1 (VEGFR1) (AID 2283226)
# Summary of the method: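 Cell-free assay of recombinant human VEGFR1 kinase with substrate, measured 1 h after dosing; fluorescence with electrophoretic mobility-shift separation of substrate and product, referenced to DMSO; primary screen at 25 uM in duplicate, actives then run in concentration series.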
# [7] = biological target: human Sirtuin 1 (SIRT1), SIRT1 (gene 23411) (UniProt Q96EB6); assay: NVS_ENZ_hSIRT1: NovaScreen (NVS) Enzymatic Assay for human Sirtuin 1 (SIRT1) (AID 2283219)
# Summary of the method: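 Cell-free recombinant SIRT1 with a fluorescent substrate; substrate and product separated by electrophoretic mobility shift and read by fluorescence intensity, 1 h after dosing. Primary screen at 25 uM in duplicate; hits re-run in concentration-response up to 50 uM, relative to DMSO.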
# [8] = biological target: human SRC Proto-Oncogene, Non-receptor Tyrosine Kinase (SRC), SRC (gene 6714) (UniProt P12931); assay: NVS_ENZ_hSRC: NovaScreen (NVS) Enzymatic Assay for human SRC Proto-Oncogene, Non-receptor Tyrosine Kinase (SRC) (AID 2283223)
# Summary of the method: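 Cell-free kinase activity assay with fluorescent substrate, product separated by electrophoretic mobility shift, read 1 h after dosing. Duplicate single point at 25 uM, then concentration-response up to 50 uM; loss of signal versus DMSO.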
# [9] = biological target: human Tropomyosin Receptor Kinase A (TRKA), NTRK1 (gene 4914) (UniProt P04629); assay: NVS_ENZ_hTrkA: NovaScreen (NVS) Enzymatic Assay for human Tropomyosin Receptor Kinase A (TRKA) (AID 2283224)
# Summary of the method: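 Recombinant human TrkA activity read after 1 h by fluorescence with electrophoretic mobility shift separating substrate and product. Primary screen in duplicate at 25 uM; actives were rerun in concentration-response up to 50 uM. Loss of signal versus DMSO.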
# [10] = biological target: human Sirtuin 3 (SIRT3), SIRT3 (gene 23410) (UniProt Q9NTG7); assay: NVS_ENZ_hSIRT3: NovaScreen (NVS) Enzymatic Assay for human Sirtuin 3 (SIRT3) (AID 2283222)
# Summary of the method: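 Cell-free enzyme assay with recombinant protein and fluorescent substrate, product separated by electrophoretic mobility shift; read 1 hour after dosing. Screened in duplicate at 25 uM, then singleton concentration-response up to 50 uM; loss of signal versus DMSO.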
# Chain of human Vascular Endothelial Growth Factor Receptor 3 (VEGFR3), FLT4 (gene 2324) (P35916 whole entry, looked up): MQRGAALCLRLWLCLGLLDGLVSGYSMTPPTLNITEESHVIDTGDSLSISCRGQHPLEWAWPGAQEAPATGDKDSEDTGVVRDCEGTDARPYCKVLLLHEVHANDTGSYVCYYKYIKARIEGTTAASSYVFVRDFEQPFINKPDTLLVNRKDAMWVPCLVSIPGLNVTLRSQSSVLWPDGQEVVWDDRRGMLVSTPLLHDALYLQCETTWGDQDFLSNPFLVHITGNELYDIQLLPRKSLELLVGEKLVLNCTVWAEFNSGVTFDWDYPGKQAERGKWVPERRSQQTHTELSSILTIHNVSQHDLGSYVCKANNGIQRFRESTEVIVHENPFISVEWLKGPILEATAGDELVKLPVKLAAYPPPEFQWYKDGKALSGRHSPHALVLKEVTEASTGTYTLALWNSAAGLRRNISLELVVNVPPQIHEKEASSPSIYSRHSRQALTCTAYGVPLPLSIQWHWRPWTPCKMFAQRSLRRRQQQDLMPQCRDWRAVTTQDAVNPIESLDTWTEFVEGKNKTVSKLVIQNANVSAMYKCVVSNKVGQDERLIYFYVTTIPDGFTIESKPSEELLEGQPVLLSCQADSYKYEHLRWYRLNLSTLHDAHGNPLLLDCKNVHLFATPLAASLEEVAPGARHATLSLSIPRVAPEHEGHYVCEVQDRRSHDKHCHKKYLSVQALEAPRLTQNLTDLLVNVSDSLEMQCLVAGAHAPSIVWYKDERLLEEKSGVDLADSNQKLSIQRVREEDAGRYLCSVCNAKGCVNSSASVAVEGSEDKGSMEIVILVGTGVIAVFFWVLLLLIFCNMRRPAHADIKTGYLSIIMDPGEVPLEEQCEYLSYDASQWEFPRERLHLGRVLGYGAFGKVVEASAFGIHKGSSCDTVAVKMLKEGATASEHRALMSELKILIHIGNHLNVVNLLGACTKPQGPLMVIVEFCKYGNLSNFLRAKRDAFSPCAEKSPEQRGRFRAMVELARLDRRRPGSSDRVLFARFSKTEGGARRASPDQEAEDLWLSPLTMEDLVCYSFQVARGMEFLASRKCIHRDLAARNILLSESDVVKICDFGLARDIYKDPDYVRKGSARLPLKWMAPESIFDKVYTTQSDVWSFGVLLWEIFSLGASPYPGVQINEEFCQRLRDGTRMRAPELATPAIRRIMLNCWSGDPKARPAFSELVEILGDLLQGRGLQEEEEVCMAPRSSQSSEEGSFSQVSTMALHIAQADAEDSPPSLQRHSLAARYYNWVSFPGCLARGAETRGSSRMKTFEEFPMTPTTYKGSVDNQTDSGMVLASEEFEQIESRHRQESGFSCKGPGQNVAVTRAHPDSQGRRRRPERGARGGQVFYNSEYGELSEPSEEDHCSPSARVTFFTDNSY
# Chain of human Vascular Endothelial Growth Factor Receptor 2 (VEGFR2), KDR (gene 3791) (P35968 whole entry, looked up): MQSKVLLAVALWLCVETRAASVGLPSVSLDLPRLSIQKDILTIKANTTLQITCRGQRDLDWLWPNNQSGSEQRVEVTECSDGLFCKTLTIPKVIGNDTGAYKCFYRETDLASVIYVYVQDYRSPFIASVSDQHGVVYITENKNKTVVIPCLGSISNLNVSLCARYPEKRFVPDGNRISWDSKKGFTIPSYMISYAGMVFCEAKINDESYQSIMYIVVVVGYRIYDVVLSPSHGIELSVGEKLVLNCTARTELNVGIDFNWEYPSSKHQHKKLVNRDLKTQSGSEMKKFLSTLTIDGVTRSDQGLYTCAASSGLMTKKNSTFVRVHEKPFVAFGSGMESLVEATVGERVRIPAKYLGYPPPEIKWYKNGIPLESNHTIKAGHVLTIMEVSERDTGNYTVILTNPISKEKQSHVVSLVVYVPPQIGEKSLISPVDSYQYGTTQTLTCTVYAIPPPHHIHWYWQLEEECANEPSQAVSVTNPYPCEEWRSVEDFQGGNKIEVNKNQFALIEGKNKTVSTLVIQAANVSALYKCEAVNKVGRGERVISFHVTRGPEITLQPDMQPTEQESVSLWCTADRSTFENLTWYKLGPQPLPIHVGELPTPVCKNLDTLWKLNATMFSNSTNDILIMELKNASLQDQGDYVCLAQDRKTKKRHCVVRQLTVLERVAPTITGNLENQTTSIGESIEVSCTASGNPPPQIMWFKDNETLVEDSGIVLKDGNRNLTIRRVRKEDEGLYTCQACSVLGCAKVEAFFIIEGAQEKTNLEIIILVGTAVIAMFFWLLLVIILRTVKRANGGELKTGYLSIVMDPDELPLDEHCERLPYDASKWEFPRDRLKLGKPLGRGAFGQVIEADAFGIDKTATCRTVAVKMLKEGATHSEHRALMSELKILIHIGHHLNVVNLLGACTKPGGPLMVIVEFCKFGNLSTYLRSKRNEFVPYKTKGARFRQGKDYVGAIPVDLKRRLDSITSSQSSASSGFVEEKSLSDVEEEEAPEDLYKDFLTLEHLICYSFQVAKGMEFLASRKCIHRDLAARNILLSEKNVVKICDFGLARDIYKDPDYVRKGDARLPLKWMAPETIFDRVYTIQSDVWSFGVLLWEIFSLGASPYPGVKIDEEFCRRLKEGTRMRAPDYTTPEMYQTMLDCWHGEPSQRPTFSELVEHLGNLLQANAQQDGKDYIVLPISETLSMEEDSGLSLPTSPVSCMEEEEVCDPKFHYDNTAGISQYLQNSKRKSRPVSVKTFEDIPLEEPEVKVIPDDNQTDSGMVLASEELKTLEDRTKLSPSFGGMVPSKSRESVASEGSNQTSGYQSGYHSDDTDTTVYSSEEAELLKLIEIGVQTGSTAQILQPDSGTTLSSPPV
# Chain of human Sirtuin 3 (SIRT3), SIRT3 (gene 23410) (Q9NTG7 whole entry, looked up): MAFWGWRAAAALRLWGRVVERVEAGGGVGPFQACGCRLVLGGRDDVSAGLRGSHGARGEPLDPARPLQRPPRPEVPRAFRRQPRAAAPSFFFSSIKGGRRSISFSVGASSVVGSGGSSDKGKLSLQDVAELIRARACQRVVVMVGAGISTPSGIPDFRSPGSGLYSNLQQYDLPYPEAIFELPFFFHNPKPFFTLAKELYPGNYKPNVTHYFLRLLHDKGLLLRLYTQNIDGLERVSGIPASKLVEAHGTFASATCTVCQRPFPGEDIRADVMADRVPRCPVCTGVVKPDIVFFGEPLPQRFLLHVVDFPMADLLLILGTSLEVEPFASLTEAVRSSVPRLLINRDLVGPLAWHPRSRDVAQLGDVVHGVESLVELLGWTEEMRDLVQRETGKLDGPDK
# Chain of human Tyrosine Protein Kinase Receptor Tie-2 (Tie2), TEK (gene 7010) (Q02763 whole entry, looked up): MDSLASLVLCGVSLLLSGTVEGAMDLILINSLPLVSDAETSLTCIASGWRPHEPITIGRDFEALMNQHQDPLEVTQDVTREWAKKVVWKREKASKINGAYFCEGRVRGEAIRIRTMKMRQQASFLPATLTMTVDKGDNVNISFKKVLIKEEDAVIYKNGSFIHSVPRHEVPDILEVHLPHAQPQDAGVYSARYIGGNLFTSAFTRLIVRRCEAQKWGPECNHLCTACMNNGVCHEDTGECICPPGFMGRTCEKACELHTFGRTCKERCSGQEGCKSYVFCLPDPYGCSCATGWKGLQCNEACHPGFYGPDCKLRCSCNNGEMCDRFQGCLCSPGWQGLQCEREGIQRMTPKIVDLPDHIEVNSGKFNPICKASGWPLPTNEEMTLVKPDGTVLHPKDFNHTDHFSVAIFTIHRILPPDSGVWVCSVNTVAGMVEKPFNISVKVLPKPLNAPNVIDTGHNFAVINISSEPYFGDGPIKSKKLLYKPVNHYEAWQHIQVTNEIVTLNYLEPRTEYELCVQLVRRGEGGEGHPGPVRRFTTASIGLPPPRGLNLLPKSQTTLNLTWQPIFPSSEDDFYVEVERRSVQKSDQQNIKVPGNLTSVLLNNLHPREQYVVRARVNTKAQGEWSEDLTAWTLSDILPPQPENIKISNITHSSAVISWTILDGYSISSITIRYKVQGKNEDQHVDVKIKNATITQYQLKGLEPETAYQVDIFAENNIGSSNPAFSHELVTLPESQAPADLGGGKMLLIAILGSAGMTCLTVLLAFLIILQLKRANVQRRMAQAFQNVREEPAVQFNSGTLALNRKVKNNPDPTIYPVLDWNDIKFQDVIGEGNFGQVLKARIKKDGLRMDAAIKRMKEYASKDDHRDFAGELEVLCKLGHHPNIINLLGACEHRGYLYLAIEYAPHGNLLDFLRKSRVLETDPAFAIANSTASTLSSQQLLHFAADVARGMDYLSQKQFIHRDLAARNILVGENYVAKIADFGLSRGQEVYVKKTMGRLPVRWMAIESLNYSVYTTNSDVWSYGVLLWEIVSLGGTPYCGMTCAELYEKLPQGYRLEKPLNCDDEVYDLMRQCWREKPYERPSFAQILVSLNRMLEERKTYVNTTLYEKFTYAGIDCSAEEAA
# Chain of human SRC Proto-Oncogene, Non-receptor Tyrosine Kinase (SRC), SRC (gene 6714) (P12931 whole entry, looked up): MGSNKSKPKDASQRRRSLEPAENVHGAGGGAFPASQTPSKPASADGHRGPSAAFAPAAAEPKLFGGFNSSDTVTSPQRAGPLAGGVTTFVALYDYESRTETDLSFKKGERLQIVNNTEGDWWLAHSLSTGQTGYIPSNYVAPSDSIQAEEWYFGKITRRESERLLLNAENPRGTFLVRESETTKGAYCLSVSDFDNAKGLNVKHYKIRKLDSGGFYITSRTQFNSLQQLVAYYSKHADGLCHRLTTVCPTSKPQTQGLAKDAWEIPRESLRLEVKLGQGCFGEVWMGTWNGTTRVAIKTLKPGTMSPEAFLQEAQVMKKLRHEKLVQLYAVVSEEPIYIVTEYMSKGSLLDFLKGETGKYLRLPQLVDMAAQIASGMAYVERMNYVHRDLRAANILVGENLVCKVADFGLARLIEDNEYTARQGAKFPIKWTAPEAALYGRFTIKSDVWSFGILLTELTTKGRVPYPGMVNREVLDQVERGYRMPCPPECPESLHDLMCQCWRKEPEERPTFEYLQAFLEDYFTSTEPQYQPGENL
compound,measurement,setting,value
Nc1ccc([N+](=O)[O-])cc1,outcome,[1],inactive
O=C(N[C@H](c1ccccc1)[C@@H]1CN2CCC1CC2)c1c(Cl)ccc(C(F)(F)F)c1Cl,outcome,[1],inactive
COc1cc(C=O)cc2c1[C@H](COC(N)=O)[C@]1(OC(C)=O)ON2C[C@H]2[C@@H]1N2C(C)=O,outcome,[2],inactive
same,outcome,[3],inactive
CCN(CC)N=O,outcome,[4],inactive
same,outcome,[5],inactive
same,outcome,[6],inactive
same,outcome,[3],inactive
CCOC(=O)[C@]1(c2ccccc2)Oc2ccccc2[C@@H]1N,AC50,[1],4.37 µM (active)
same,outcome,[2],inactive
CCC[CH2][Sn]([Cl])([CH2]CCC)[CH2]CCC,AC50,[7],7.38 µM (active)
Oc1ccc2ccc3cccc4ccc1c2c34,AC50,[5],13.6 µM (active)
CC(C)(C)C(O)(CCc1ccc(Cl)cc1)Cn1cncn1 (centres undefined),outcome,[8],inactive
same,outcome,[5],inactive
Cc1ccc(N=C=O)cc1N=C=O,AC50,[4],25 µM (active)
COC(=O)Nc1nc2ccccc2[nH]1,outcome,[3],inactive
CC(C)(OOC(C)(C)c1ccccc1)c1ccccc1,outcome,[3],inactive
Clc1ccc(C(c2ccc(Cl)cc2)C(Cl)Cl)cc1,outcome,[3],inactive
CCNS(=O)(=O)C(F)(F)C(F)(F)C(F)(F)C(F)(F)C(F)(F)C(F)(F)C(F)(F)C(F)(F)F,outcome,[7],inactive
same,outcome,[8],inactive
same,outcome,[9],inactive
same,outcome,[5],inactive
same,outcome,[2],inactive
same,outcome,[3],inactive
CN(C)C(=O)Nc1ccc(Cl)cc1,outcome,[1],inactive
ClC1=C(Cl)[C@]2(Cl)[C@H]3[C@H]([C@@H]4C=C[C@H]3C4)[C@@]1(Cl)C2(Cl)Cl,outcome,[3],inactive
Clc1ccc(C(c2ccc(Cl)cc2)C(Cl)(Cl)Cl)cc1,AC50,[7],25 µM (active)
same,outcome,[3],inactive
CCCCC(CC)COC(=O)c1ccc(C(=O)OCC(CC)CCCC)c(C(=O)OCC(CC)CCCC)c1 (centres undefined),outcome,[10],inactive
same,outcome,[5],inactive
O=C(Oc1ccc(Br)cc1)N1CCN2CCC1CC2,outcome,[10],inactive
same,outcome,[5],inactive
Cc1ccc(N)c(N)c1,outcome,[7],inactive
same,outcome,[8],inactive
same,outcome,[1],inactive
CC(C)(O)c1cnn2c(-c3ccc(F)c(-c4c(F)cccc4C#N)c3)cnc2n1,AC50,[1],0.362 µM (active)
Nc1ccc(N=Nc2ccccc2)cc1,outcome,[1],inactive
Clc1ccc(Cl)c(Cl)c1,outcome,[7],inactive
same,outcome,[3],inactive
ClCCOCCCl,outcome,[10],inactive
same,outcome,[8],inactive
CNC(=O)Oc1cccc2c1OC(C)(C)C2,outcome,[3],inactive
c1ccc(NNc2ccccc2)cc1,outcome,[3],inactive
CN(C)c1ccc(C(=O)c2ccc(N(C)C)cc2)cc1,outcome,[1],inactive
